The values below come from PubChem BioAssay (NCI).

Several values for one entry are separate records, joined by “and”; a condition that tells them apart may be missing. Equal values may be shown once. Compounds without any hit were thinned out: in the full panel of roughly 83,000, 20% have a hit.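 Method: cells in 96-well plates; compound added at one concentration; 48 h incubation; percent growth measured; values under 10 scored active.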 Values without a mark were called inactive. Activity calls are given as the source filed them.

Among the test systems are SR leukemia; RPMI-8226 leukemia; OVCAR-8 ovarian; OVCAR-5 ovarian; OVCAR-4 ovarian; SK-OV-3 ovarian; IGROV1 ovarian; OVCAR-3 ovarian; HS 578T breast; NCI/ADR-RES ovarian; T-47D breast; BT-549 breast; MDA-MB-435 melanoma; SW-620 colon; MCF7 breast; HCT-116 colon; HCC-2998 colon; KM12 colon; MOLT-4 leukemia.
Assay in all cases: NCI-60 one-dose screen, 48 h (100 = growth as untreated, 0 = no growth, -100 = all killed)
Details in all cases: 10 µM unless noted

`O=C=Nc1ccc(Br)cc1`: the growth is 98.5% in the assay with SR leukemia; 98.9% in the assay with RPMI-8226 leukemia; 107% in the assay with OVCAR-8 ovarian; 109% in the assay with OVCAR-5 ovarian; 98.5% in the assay with OVCAR-4 ovarian; 99.1% in the assay with SK-OV-3 ovarian. For the same compound, the growth in the assay with IGROV1 ovarian is 112%; in the assay with OVCAR-3 ovarian, 105%; in the assay with HS 578T breast it was 106%; with NCI/ADR-RES ovarian it was 107%; with T-47D breast, 92.2%; in the assay on BT-549 breast it was 98.3%. For the same compound, the growth with MDA-MB-435 melanoma was 108%; in the assay on SW-620 colon, 103%; in the assay on MCF7 breast, 97.8%; in the assay on HCT-116 colon, 94.3%; in the assay with HCC-2998 colon, 100%; with KM12 colon, 105%.
For the compound `ClC1OC(Cl)(Cl)C(Cl)(Cl)OC1(Cl)Cl` (stereo not drawn), the growth was 97.1% in the assay with MOLT-4 leukemia; 95% in the assay with SR leukemia; 101% with OVCAR-8 ovarian; 111% with SK-OV-3 ovarian; 104% with IGROV1 ovarian; 110% in the assay with OVCAR-3 ovarian. In addition, the growth with HS 578T breast is 135%; in the assay with NCI/ADR-RES ovarian it was 102%; in the assay with T-47D breast it was 91.4%; in the assay with BT-549 breast, 84.4%; in the assay with MDA-MB-435 melanoma, 101%; in the assay on SW-620 colon, 115%. The growth with MCF7 breast is 76.9%; in the assay with HCT-116 colon, 89.4%; in the assay with HCC-2998 colon, 112%; with KM12 colon it was 104%.
On to `N#CC(NC(=O)CCl)=C(Cl)Cl`, for which the growth in the assay with SR leukemia is -18.2% (active); in the assay with RPMI-8226 leukemia, -22% (active); with OVCAR-8 ovarian, -39.3% (active); in the assay on OVCAR-5 ovarian, 44.4%; with OVCAR-4 ovarian, 21.1%; in the assay with SK-OV-3 ovarian it was 88.5%. Moreover, the growth in the assay with IGROV1 ovarian was -38.6% (active); in the assay with OVCAR-3 ovarian, -30.9% (active); in the assay on HS 578T breast, 14.8%; in the assay on NCI/ADR-RES ovarian it was 11.8%; in the assay on T-47D breast, -30% (active); in the assay on BT-549 breast, 38.9%. Further, the growth is 5.03% (active) with MDA-MB-435 melanoma; -50.1% (active) in the assay with SW-620 colon; 18.5% with MCF7 breast; -41.4% (active) in the assay on HCT-116 colon; -6.64% (active) with HCC-2998 colon; 56.8% with KM12 colon.
Regarding `CC(C)COC(=O)Cc1ccccc1`, the growth with MOLT-4 leukemia was 103%; with SR leukemia it was 100%; in the assay on OVCAR-8 ovarian, 110%; in the assay with OVCAR-5 ovarian it was 106%; with OVCAR-4 ovarian, 105%; with SK-OV-3 ovarian, 105%. The growth with IGROV1 ovarian was 109%; in the assay with OVCAR-3 ovarian it was 111%; in the assay with HS 578T breast, 102%; with NCI/ADR-RES ovarian, 110%; in the assay on BT-549 breast, 108%; in the assay with MDA-MB-435 melanoma it was 106%. The growth with SW-620 colon is 107%; with MCF7 breast it was 106%; in the assay on HCT-116 colon, 105%; with HCC-2998 colon it was 107%; in the assay on KM12 colon, 105%.
On to `C[C@H](O)CCC(=O)c1ccoc1`, for which the growth in the assay on MOLT-4 leukemia is 98.2%; with RPMI-8226 leukemia, 97.8%; in the assay on OVCAR-8 ovarian, 97.7%; in the assay on OVCAR-4 ovarian, 117%; in the assay on SK-OV-3 ovarian, 113%; in the assay with IGROV1 ovarian, 113%. For the same compound, the growth was 109% with OVCAR-3 ovarian; 97.1% in the assay on HS 578T breast; 102% with NCI/ADR-RES ovarian; 108% in the assay with T-47D breast; 118% in the assay with BT-549 breast; 112% in the assay on MDA-MB-435 melanoma. Also, the growth in the assay with SW-620 colon is 105%; in the assay on MCF7 breast, 98.6%; in the assay with HCT-116 colon it was 106%; in the assay on HCC-2998 colon, 102%; in the assay on KM12 colon, 104%.
`O=C1CCCCC1CN1CCCCC1` (stereo not drawn): the growth was 123% in the assay on SR leukemia; 108% in the assay with RPMI-8226 leukemia; 110% in the assay on OVCAR-8 ovarian; 97.1% in the assay on OVCAR-5 ovarian; 119% in the assay on OVCAR-4 ovarian; 97.9% in the assay on SK-OV-3 ovarian. Further, the growth in the assay with IGROV1 ovarian was 93.9%; in the assay with OVCAR-3 ovarian it was 100%; with HS 578T breast, 107%; in the assay with NCI/ADR-RES ovarian it was 101%; in the assay on T-47D breast it was 83.2%; in the assay with BT-549 breast, 117%. Also, the growth with MDA-MB-435 melanoma is 109%; in the assay with SW-620 colon, 101%; in the assay with MCF7 breast, 90.9%; with HCT-116 colon, 101%; with HCC-2998 colon, 97.8%; with KM12 colon, 98.1%.
For the compound `C[C@]12CCc3sc(Nc4ccc(F)cc4)nc3C1=CC[C@@H]1[C@@H]2CC[C@]2(C)C(=O)CC[C@@H]12`, the growth in the assay with MOLT-4 leukemia was 15.8%; with SR leukemia, 19.5%; in the assay on OVCAR-8 ovarian it was 68.4%; in the assay with OVCAR-4 ovarian it was 76.8%; in the assay with SK-OV-3 ovarian it was 90%; with IGROV1 ovarian, 75.2%. Further, the growth with OVCAR-3 ovarian is 24.1%; in the assay on HS 578T breast, 55.3%; in the assay on NCI/ADR-RES ovarian, 80.3%; in the assay on T-47D breast, 80%; in the assay with BT-549 breast, 43.8%; with MDA-MB-435 melanoma, 57%. Also, the growth is 35.4% with SW-620 colon, 20% in the assay with MCF7 breast, 17.7% with HCT-116 colon and 72.2% in the assay on KM12 colon.
For the compound `CC(C)c1cccc(C(C)C)c1O`, the growth was 84% and 115% in the assay with MOLT-4 leukemia; 101% and 100% with RPMI-8226 leukemia; 102% with OVCAR-8 ovarian; 106% and 112% with OVCAR-5 ovarian; 107% and 95.3% in the assay on OVCAR-4 ovarian; 113% and 96.9% with SK-OV-3 ovarian. Moreover, the growth in the assay on IGROV1 ovarian is 107%; with OVCAR-3 ovarian, 112% and 101%; in the assay on HS 578T breast, 105% and 94.9%; in the assay on NCI/ADR-RES ovarian, 108% and 106%; with T-47D breast, 95% and 93.2%; in the assay with BT-549 breast, 104% and 97.8%. Moreover, the growth was 104% and 100% with MDA-MB-435 melanoma; 106% and 112% in the assay on SW-620 colon; 91.1% in the assay on MCF7 breast; 101% and 95.8% with HCT-116 colon; 105% and 115% in the assay on HCC-2998 colon; 111% and 105% in the assay on KM12 colon.
